# Legend:
# Experiment in all cases: DAPPL (digital affinity profiling via proximity ligation, sequencing); 10 mM Tris-HCl pH 7.5, 50 mM NaCl, 1 mM DTT, 4% glycerol, room temperature, 30 min; GST-TFs on glutathione beads, 16-mer random dsDNA library, 0.1% formaldehyde crosslink after washing; high values mean tight binding
# FLI1 = target: T1, FLI1 (Homo sapiens, UniProt Q01543 1-452); conditions: protein: recombinant; tags: N-terminal GST; dsDNA, one strand shown
# T1 sequence: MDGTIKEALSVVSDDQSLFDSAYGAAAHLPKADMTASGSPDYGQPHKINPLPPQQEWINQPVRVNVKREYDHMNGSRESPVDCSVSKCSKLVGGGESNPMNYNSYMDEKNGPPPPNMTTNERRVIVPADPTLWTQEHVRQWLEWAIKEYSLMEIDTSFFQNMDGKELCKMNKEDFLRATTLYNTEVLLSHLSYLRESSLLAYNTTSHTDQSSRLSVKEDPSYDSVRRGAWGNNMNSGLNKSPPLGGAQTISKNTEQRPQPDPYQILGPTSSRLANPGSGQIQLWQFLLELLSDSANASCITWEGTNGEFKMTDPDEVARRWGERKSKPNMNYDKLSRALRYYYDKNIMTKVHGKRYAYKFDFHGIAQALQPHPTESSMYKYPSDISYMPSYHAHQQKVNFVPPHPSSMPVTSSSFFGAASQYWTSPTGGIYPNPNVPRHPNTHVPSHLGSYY
# Method in brief: (§1)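 After expression in yeast as GST fusions, human transcription factors were bound to glutathione beads, DNA-barcoded and mixed with a tag-only sample. The pools were incubated with 200 nmole of a 16-mer random double-stranded DNA library in Tris/NaCl/DTT/glycerol buffer (30 min, room temperature), washed and crosslinked with 0.1% formaldehyde. Proximity ligation with BsaI/T4 ligase ran for 1 h at 37 °C, before PCR amplification and sequencing on an Illumina NextSeq500. Binding signal is a hexamer's read frequency for a factor divided by its frequency for the tag-only sample.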
# ELK1 = target: T2, ELK1 (Homo sapiens, UniProt P19419 1-428); conditions: protein: recombinant; tags: N-terminal GST; dsDNA, one strand shown
# T2 sequence: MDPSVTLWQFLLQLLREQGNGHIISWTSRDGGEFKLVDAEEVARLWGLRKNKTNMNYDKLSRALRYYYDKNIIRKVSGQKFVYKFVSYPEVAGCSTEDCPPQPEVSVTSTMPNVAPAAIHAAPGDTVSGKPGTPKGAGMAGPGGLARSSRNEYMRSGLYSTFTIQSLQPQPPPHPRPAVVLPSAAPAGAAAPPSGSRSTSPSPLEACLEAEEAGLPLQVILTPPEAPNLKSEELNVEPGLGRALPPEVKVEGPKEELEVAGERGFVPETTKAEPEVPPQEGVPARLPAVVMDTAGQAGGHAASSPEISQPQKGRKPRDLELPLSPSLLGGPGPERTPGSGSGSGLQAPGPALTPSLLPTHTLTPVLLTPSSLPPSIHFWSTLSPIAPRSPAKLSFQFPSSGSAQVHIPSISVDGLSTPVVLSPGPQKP
# Method in brief: as §1
# GABPA = target: T3, GABPA (Homo sapiens, UniProt Q06546 1-454); conditions: protein: recombinant; tags: N-terminal GST; dsDNA, one strand shown
# T3 sequence: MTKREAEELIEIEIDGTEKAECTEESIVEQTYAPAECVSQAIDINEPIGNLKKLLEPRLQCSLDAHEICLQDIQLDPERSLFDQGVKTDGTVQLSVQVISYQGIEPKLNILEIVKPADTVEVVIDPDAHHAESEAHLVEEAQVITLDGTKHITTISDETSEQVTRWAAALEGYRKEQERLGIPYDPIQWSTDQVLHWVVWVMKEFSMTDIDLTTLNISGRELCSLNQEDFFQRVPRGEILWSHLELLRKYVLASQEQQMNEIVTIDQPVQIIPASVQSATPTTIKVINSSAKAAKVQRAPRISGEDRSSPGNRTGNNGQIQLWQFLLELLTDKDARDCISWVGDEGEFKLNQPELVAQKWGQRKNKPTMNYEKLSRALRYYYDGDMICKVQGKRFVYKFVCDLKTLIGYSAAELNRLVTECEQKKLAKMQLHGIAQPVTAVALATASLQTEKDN
# Method in brief: as §1
# ERG = target: T4, ERG (Homo sapiens, UniProt P11308 1-479); conditions: protein: recombinant; tags: N-terminal GST; dsDNA, one strand shown
# T4 sequence: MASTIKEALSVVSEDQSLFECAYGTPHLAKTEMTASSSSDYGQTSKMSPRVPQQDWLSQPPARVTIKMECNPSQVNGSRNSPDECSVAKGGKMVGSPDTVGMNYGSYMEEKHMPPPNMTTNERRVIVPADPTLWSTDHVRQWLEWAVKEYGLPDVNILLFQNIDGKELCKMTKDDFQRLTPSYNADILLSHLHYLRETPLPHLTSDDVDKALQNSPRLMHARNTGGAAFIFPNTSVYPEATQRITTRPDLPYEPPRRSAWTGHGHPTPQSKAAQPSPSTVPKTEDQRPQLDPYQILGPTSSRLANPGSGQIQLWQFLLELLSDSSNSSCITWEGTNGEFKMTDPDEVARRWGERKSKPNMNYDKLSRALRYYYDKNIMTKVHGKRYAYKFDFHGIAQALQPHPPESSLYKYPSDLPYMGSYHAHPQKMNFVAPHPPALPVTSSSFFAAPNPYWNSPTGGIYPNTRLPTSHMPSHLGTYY
# Method in brief: as §1
# ELF1 = ELF1 (Homo sapiens, UniProt P32519 1-619); conditions: protein: recombinant; tags: N-terminal GST; dsDNA, one strand shown
# Method in brief: as §1
# EHF = target: T5, EHF (Homo sapiens, UniProt Q9NZC4 1-300); conditions: protein: recombinant; tags: N-terminal GST; dsDNA, one strand shown
# T5 sequence: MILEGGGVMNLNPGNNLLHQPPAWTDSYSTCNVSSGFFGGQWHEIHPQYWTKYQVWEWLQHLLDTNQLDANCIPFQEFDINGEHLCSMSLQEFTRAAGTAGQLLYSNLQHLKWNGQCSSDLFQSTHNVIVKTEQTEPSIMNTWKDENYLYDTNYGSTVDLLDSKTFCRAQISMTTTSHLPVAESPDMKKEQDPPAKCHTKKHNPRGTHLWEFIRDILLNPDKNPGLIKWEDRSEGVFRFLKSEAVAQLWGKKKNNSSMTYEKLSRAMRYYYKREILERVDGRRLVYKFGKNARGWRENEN
# Method in brief: as §1
# SPI1 = SPI1 (Homo sapiens, UniProt P17947 1-270); conditions: protein: recombinant; tags: N-terminal GST; dsDNA, one strand shown
# Method in brief: as §1
# SPIB = SPIB (Homo sapiens, UniProt Q01892 1-262); conditions: protein: recombinant; tags: N-terminal GST; dsDNA, one strand shown
# Method in brief: as §1
# ELK3 = target: T6, ELK3 (Homo sapiens, UniProt P41970 1-407); conditions: protein: recombinant; tags: N-terminal GST; dsDNA, one strand shown
# T6 sequence: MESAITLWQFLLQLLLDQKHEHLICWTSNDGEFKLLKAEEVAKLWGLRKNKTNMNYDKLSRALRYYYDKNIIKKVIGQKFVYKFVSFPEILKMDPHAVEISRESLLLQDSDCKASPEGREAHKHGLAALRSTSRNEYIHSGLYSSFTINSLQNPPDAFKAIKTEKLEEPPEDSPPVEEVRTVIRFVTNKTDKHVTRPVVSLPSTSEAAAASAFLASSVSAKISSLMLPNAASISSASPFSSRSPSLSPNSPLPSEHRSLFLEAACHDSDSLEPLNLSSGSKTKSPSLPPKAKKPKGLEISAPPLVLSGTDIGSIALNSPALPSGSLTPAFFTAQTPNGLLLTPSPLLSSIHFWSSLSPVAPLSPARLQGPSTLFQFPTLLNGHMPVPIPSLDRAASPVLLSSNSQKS
# Method in brief: as §1
# FEV = target: T7, FEV (Homo sapiens, UniProt Q99581 1-238); conditions: protein: recombinant; tags: N-terminal GST; dsDNA, one strand shown
# T7 sequence: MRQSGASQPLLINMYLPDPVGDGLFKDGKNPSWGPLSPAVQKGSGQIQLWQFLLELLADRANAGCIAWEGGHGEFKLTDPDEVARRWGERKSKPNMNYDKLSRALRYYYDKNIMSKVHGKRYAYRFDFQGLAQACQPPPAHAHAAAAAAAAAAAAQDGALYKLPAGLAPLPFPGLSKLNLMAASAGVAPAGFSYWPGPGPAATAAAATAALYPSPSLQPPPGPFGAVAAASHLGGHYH
# Method in brief: as §1
# ETV5 = ETV5 (Homo sapiens, UniProt P41161 1-510); conditions: protein: recombinant; tags: N-terminal GST; dsDNA, one strand shown
# Method in brief: as §1
# HSF1 = HSF1 (Homo sapiens, UniProt Q00613 1-529); conditions: protein: recombinant; tags: N-terminal GST; chain copies: 3; dsDNA, one strand shown
# Method in brief: as §1
# SPIC = target: T8, SPIC (Homo sapiens, UniProt Q8N5J4 1-248); conditions: protein: recombinant; tags: N-terminal GST; dsDNA, one strand shown
# T8 sequence: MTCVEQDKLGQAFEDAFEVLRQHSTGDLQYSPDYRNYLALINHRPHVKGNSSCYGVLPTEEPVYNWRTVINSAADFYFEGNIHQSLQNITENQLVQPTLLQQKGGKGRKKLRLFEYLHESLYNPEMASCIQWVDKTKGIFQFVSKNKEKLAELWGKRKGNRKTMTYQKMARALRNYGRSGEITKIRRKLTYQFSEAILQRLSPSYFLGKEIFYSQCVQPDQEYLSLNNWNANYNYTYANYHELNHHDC
# Method in brief: as §1
# ELF4 = ELF4 (Homo sapiens, UniProt Q99607 1-663); conditions: protein: recombinant; tags: N-terminal GST; dsDNA, one strand shown
# Method in brief: as §1
# ELK4 = target: T9, ELK4 (Homo sapiens, UniProt P28324-2 1-405); conditions: protein: recombinant; tags: N-terminal GST; dsDNA, one strand shown
# T9 sequence: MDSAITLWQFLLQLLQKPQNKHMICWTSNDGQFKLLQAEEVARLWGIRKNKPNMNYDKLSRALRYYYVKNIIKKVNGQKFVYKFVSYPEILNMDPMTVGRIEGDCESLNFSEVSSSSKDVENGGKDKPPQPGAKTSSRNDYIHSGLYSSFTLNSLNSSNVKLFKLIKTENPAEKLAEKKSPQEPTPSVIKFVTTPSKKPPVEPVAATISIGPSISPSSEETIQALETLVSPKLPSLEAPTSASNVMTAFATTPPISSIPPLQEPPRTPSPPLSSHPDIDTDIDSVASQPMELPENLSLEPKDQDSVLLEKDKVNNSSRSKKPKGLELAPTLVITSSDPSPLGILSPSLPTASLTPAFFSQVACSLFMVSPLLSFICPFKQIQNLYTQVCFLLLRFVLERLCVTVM
# Method in brief: as §1
# ETV2 = target: T10, ETV2 (Homo sapiens, UniProt O00321 1-342); conditions: protein: recombinant; tags: N-terminal GST; dsDNA, one strand shown
# T10 sequence: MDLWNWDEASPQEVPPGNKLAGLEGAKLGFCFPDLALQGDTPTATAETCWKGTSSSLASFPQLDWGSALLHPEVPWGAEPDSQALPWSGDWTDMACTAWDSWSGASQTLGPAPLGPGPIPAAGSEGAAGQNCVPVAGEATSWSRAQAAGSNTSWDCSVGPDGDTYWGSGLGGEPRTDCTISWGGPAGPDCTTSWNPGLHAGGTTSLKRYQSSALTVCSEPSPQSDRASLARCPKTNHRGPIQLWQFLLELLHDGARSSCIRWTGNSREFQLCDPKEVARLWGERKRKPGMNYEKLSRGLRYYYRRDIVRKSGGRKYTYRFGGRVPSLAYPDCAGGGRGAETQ
# Method in brief: as §1
# ELF3 = target: T11, ELF3 (Homo sapiens, UniProt P78545 1-371); conditions: protein: recombinant; tags: N-terminal GST; dsDNA, one strand shown
# T11 sequence: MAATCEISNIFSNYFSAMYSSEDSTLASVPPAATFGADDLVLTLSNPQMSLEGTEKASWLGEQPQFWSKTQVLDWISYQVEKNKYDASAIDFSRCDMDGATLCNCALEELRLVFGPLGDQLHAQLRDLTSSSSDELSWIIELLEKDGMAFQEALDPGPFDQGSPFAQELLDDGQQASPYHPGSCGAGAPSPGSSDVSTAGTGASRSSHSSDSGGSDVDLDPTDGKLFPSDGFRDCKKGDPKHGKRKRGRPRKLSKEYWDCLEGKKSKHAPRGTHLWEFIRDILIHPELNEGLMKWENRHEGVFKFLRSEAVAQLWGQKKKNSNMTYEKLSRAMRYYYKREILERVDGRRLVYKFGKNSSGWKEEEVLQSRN
# Method in brief: as §1
# CRX = CRX (Homo sapiens, UniProt O43186 1-299); conditions: protein: recombinant; tags: N-terminal GST; dsDNA, one strand shown
# Method in brief: as §1
# ETV1 = ETV1 (Homo sapiens, UniProt P50549 1-477); conditions: protein: recombinant; tags: N-terminal GST; dsDNA, one strand shown
# Method in brief: as §1
# ELF1, sequence (P32519 whole entry): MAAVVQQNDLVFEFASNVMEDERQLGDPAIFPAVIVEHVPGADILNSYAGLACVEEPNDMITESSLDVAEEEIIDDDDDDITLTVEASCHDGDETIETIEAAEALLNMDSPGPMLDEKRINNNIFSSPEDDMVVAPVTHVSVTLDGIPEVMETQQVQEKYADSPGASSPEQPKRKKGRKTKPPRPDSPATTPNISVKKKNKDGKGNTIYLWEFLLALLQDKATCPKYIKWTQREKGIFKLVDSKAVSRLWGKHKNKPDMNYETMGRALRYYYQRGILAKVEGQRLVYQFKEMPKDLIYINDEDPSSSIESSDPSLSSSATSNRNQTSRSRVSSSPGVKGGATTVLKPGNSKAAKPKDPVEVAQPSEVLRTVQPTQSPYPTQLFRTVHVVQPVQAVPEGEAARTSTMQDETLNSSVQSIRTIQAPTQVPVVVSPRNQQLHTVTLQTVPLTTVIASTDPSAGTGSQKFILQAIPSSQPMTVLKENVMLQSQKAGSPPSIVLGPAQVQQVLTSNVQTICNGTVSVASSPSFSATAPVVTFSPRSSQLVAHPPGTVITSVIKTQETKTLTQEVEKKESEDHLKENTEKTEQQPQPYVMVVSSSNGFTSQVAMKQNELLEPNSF
# CRX, sequence (O43186 whole entry): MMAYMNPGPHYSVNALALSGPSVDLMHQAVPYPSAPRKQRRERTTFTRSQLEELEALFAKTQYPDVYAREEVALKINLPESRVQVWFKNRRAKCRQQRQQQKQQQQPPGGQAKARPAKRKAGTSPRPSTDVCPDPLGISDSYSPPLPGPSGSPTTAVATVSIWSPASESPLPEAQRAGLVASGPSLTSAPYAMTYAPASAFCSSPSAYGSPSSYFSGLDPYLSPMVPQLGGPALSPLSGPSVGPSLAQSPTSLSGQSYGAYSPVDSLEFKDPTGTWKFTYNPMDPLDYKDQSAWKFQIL
# SPIB, sequence (Q01892 whole entry): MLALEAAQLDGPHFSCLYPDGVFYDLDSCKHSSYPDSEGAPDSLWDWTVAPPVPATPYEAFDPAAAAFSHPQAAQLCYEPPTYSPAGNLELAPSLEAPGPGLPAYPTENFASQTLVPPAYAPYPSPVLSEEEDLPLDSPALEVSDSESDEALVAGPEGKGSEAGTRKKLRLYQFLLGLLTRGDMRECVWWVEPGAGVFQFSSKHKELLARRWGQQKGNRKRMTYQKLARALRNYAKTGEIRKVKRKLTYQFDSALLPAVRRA
# ETV5, sequence (P41161 whole entry): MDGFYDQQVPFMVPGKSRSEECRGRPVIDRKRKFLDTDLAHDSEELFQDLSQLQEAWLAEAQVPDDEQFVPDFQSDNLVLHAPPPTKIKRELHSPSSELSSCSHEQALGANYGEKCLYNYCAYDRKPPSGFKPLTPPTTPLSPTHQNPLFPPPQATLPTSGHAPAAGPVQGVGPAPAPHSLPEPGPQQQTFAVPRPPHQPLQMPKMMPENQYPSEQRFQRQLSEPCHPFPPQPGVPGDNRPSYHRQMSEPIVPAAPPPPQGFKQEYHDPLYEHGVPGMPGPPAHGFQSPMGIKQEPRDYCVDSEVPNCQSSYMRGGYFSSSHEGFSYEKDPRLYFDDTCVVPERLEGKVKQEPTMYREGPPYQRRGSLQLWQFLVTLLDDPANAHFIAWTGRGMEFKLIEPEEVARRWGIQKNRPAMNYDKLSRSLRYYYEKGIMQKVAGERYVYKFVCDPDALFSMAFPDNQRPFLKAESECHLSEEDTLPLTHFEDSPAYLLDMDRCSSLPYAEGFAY
# HSF1, sequence (Q00613 whole entry): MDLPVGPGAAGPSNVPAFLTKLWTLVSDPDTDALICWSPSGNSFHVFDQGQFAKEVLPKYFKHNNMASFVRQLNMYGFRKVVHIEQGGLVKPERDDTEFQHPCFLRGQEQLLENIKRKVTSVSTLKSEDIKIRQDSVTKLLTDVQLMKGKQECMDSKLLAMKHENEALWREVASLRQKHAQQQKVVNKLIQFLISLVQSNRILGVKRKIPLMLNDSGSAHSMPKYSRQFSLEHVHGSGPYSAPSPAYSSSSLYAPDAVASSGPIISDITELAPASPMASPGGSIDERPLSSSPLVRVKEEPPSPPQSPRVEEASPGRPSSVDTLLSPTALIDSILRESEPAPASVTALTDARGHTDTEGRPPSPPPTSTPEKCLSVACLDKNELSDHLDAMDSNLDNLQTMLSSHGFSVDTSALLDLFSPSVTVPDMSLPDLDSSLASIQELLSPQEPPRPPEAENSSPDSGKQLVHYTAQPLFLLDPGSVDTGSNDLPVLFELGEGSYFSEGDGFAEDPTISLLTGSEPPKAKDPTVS
# ETV1, sequence (P50549 whole entry): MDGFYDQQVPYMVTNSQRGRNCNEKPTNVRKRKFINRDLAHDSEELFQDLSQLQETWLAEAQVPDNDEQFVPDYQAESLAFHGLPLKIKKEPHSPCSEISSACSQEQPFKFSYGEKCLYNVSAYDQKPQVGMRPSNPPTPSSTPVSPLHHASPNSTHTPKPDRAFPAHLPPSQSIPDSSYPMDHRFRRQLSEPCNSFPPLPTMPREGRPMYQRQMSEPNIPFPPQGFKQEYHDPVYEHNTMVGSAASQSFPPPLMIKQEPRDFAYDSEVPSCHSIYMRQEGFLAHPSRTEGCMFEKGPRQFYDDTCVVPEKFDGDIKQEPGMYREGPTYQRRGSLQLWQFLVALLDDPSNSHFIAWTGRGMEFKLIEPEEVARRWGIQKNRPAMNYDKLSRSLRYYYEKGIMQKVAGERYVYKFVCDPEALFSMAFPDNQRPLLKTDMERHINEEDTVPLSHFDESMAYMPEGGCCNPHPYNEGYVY
# ELF4, sequence (Q99607 whole entry): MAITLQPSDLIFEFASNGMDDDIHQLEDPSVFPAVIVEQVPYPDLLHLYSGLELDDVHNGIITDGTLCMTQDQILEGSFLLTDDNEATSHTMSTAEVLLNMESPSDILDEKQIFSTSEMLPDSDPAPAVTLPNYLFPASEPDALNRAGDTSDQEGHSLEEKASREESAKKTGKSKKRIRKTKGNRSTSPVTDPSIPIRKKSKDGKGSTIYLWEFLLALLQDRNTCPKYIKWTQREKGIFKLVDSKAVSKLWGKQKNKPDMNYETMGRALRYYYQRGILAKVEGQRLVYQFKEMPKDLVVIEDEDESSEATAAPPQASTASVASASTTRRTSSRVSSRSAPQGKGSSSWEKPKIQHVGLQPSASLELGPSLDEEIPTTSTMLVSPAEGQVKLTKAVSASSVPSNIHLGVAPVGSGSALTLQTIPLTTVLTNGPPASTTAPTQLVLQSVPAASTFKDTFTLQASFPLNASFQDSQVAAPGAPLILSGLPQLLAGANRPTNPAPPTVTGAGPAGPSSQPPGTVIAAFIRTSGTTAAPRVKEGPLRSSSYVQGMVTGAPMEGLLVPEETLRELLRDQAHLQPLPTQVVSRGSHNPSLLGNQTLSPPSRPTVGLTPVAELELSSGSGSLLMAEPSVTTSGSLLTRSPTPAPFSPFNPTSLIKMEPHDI
sequence,measurement,setting,value
CTATTT,binding signal,FLI1,"1.7 fold enrichment (6-mer frequency, TF over GST control)"
same,binding signal,ELK1,"1.67 fold enrichment (6-mer frequency, TF over GST control)"
same,binding signal,GABPA,"1.74 fold enrichment (6-mer frequency, TF over GST control)"
same,binding signal,ERG,"1.77 fold enrichment (6-mer frequency, TF over GST control)"
same,binding signal,ELF1,"1.58 fold enrichment (6-mer frequency, TF over GST control)"
same,binding signal,EHF,"1.85 fold enrichment (6-mer frequency, TF over GST control)"
same,binding signal,SPI1,"1.76 fold enrichment (6-mer frequency, TF over GST control)"
same,binding signal,SPIB,"1.81 fold enrichment (6-mer frequency, TF over GST control)"
same,binding signal,ELK3,"1.85 fold enrichment (6-mer frequency, TF over GST control)"
same,binding signal,FEV,"1.68 fold enrichment (6-mer frequency, TF over GST control)"
same,binding signal,ETV5,"1.64 fold enrichment (6-mer frequency, TF over GST control)"
same,binding signal,HSF1,"1.45 fold enrichment (6-mer frequency, TF over GST control)"
same,binding signal,SPIC,"2.07 fold enrichment (6-mer frequency, TF over GST control)"
same,binding signal,ELF4,"1.69 fold enrichment (6-mer frequency, TF over GST control)"
same,binding signal,ELK4,"1.88 fold enrichment (6-mer frequency, TF over GST control)"
same,binding signal,ETV2,"1.68 fold enrichment (6-mer frequency, TF over GST control)"
same,binding signal,ELF3,"2.07 fold enrichment (6-mer frequency, TF over GST control)"
same,binding signal,CRX,"1.64 fold enrichment (6-mer frequency, TF over GST control)"
same,binding signal,ETV1,"1.74 fold enrichment (6-mer frequency, TF over GST control)"

# Reference: paper PMC7862700, “An all-to-all approach to the identification of sequence-specific readers for epigenetic DNA modifications on cytosine”
